Calls of active or inactive are those of the source.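 How the source made its calls: active means mean duplicate potentiation above the buffer control mean plus 5 SD of buffer wells; inactive means the rest.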
biological target: Potassium voltage-gated channel subfamily KQT member 2 (Rattus norvegicus) (UniProt O88943); assay: KCNQ2 thallium flux enhancement – KCNQ2-CHO-K1 cells, selectivity assay for KCNQ1 potentiator project (AID 493009); conditions: FluxOR thallium flux fluorescence, at 10 µM; stronger effect = higher value, scaled: buffer 0, activator control 100;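 further: assay conditions were tuned for KCNQ1 rather than KCNQ2 modulators; signal is max minus min fluorescence divided by baseline after thallium stimulus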
Sequence (O88943 whole entry, looked up): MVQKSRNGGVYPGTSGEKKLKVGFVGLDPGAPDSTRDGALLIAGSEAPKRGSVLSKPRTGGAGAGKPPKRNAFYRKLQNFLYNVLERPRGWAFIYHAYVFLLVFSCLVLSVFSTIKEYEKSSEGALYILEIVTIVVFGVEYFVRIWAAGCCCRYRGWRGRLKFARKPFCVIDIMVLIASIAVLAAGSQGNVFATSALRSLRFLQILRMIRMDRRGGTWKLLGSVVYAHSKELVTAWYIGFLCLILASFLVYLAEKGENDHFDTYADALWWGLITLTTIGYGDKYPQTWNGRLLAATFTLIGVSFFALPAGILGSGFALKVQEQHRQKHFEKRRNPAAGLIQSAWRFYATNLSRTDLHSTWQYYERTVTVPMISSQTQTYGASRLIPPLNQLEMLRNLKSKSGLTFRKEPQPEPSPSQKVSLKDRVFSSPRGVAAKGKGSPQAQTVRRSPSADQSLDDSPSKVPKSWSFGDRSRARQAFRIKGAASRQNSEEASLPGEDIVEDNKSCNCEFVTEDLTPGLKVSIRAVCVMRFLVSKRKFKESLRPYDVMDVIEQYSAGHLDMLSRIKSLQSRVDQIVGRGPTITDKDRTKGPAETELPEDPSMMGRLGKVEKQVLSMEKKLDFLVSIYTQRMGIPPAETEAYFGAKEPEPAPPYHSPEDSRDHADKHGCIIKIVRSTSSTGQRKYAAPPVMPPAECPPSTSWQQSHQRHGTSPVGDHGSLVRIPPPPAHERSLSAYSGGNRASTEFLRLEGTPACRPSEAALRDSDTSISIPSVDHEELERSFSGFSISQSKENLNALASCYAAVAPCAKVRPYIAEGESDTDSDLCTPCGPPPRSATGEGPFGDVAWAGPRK

SMILES	outcome	potentiation
C=CCOc1c(Br)cc(/C=N/Nc2ccc(C(=O)O)cc2)cc1OCC	inactive	–
O=C(NC(=S)NC1CCCc2ccccc21)c1ccco1 (stereo not given)	–	272% (active)
Cc1onc(-c2ccccc2Cl)c1C(=O)Nc1ccccc1O	inactive	–
COc1ccc2nc(N=Nc3ccc(O)c4ccccc34)sc2c1	–	188% (active)
Cc1ccccc1-n1c(C)cc(/C=N/NC(=O)c2ccncc2)c1C	–	165% (active)
COC(=O)c1ccsc1NC(=O)CN1CCN(Cc2ccc3c(c2)OCO3)CC1	inactive	–
O=C(NC(=S)Nc1ccccc1Br)c1ccco1	inactive	–
O=C(NC(=S)Nc1ccccc1N1CCCCC1)c1cccs1	–	234% (active)
CC1CC(C)CN(Cc2nc(N)nc(Nc3ccc4ccccc4c3)n2)C1 (stereo not given)	–	165% (active)
O=C1C=C(NCc2ccccc2)c2ccccc2C1=O	inactive	–
CC(O)Cc1cn([C@@H](CCCCN)C(=O)N2CCNCC2)nn1 (stereo not given in full)	inactive	–
CCOc1ccc(NC(=O)Cn2sc3nc(C)cc(C)c3c2=O)cc1	inactive	–
OC(C#CCCN1CCCCC1)(c1ccccc1)c1ccccc1	inactive	–
O=C(NC(=S)Nc1ccccc1)c1csnn1	–	642% (active)
O=c1[nH]cc(N=Cc2cc(Cl)cc(Cl)c2O)c(=O)[nH]1	inactive	–
CCC1(c2ccc(Cl)cc2)NC(=S)N(c2ccc(C)cc2)N1 (stereo not given)	–	604% (active)
O=S(=O)(NCCOc1ccccc1)c1ccc2ccccc2c1	inactive	–
O=C1CN(C(=O)CSc2nc3cc(Cl)ccc3c(=O)n2Cc2ccccc2)c2ccccc2N1	inactive	–
COc1ccccc1C(=O)NNC(=O)C(=O)NC1CCCCC1	–	262% (active)
O=C(NC(=S)Nc1ccccc1F)c1ccc(Br)o1	–	261% (active)

SMILES	outcome	potentiation
O=C(Nc1cccc(NC(=O)c2c(F)cccc2F)n1)c1c(F)cccc1F	inactive	–
N#Cc1ccccc1NS(=O)(=O)c1cc2c3c(c1)CCC(=O)N3CCC2	inactive	–
CCCSC(=S)c1c(C)[nH]n(-c2ccccc2)c1=O	–	432% (active)
CCCOc1ccc(Cc2nc(N)nc(N)n2)cc1	inactive	–
O=C1CCC/C(=N\NC(=O)c2ccc(COc3cccc4cccnc34)cc2)C1	inactive	–
O=C1c2ccccc2NC(c2ccc(Br)s2)N1O (stereo not given)	–	252% (active)
FC(F)(F)c1cc(N2CCNCC2)c2ccccc2n1	inactive	–
COc1ccccc1-n1cnc2cc(NCc3ccco3)ccc21	inactive	–
CCC(C(=O)OCC(=O)NC(=O)NC(C)(C)C)c1ccccc1 (stereo not given)	inactive	–
CSc1ccc(/C=N/NC(=O)c2cccs2)cc1	inactive	–
S=c1nc(SCc2ccccc2)[nH]c2ccccc12	–	500% (active)
O=C(NC(=S)Nc1ccccc1N1CCCC1)c1ccc([N+](=O)[O-])cc1	–	218% (active)
Cc1[nH]n(-c2ccc(F)cc2)c(=O)c1/C=N/c1sc2c(c1C#N)CCCC2	–	246% (active)
O=C(NC(=S)NC1CCCCC1)c1ccc(Cl)cc1	–	390% (active)
CCCCCn1c(=S)[nH]c2ncccc2c1=O	–	200% (active)
CC(C)(C)n1nnnc1C(c1cc2cc3c(cc2[nH]c1=O)OCCO3)N1CCSCC1 (stereo not given)	inactive	–
COc1ccc(C(=O)NNC(=O)C(=O)NC2CCCCC2)cc1	–	168% (active)
C=CCN(CC=C)C(=S)NC(=O)c1ccc(OC)c(Br)c1	–	474% (active)
Nc1nc(C23CC4CC(CC(C4)C2)C3)cs1	–	168% (active)
Cc1ccc(-c2nc3ccccc3c(=O)n2O)cc1	–	171% (active)

Reference: PubChem BioAssay
